# Measurements reported in ChEMBL document CHEMBL1961873, “Compounds: GSK PKIS; Assays: Nanosyn kinase panel” (2012).
# Where “and” joins values, the source holds several entries; their conditions need not be identical. Equal entries are not always repeated.
# Key:
# [1] = biological target: Tyrosine-protein kinase Fyn (Homo sapiens) (UniProt P06241); settings: at 1 µM
# [2] = biological target: Tyrosine-protein kinase HCK (Homo sapiens) (UniProt P08631); settings: at 0.1 µM
# [3] = biological target: Tyrosine-protein kinase HCK (Homo sapiens) (UniProt P08631); settings: at 1 µM
# [4] = biological target: Insulin-like growth factor 1 receptor (Homo sapiens) (UniProt P08069); settings: at 0.1 µM
# [5] = biological target: Insulin-like growth factor 1 receptor (Homo sapiens) (UniProt P08069); settings: at 1 µM
# [6] = biological target: Insulin receptor (Homo sapiens) (UniProt P06213); settings: at 0.1 µM
# Insulin receptor (Homo sapiens), sequence (P06213 28-758 limits assumed): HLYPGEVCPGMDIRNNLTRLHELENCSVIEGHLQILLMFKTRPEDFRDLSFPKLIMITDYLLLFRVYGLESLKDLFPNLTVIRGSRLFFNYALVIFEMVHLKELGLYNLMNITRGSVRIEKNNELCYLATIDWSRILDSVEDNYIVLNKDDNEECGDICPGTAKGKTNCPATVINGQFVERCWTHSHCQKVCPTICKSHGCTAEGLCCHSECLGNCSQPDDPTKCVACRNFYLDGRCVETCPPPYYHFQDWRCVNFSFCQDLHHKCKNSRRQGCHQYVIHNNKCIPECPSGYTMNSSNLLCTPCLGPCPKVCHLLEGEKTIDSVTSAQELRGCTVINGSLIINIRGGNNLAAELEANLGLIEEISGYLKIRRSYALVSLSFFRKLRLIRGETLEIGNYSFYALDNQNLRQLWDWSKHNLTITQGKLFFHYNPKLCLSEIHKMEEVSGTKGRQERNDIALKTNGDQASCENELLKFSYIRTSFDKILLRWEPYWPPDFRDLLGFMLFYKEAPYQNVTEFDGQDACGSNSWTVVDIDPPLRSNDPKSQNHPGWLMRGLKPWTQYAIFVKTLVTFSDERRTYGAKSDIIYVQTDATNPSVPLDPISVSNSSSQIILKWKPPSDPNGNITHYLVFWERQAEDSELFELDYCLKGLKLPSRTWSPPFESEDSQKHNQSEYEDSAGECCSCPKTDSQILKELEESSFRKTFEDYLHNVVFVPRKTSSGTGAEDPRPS
# Insulin receptor (Homo sapiens), sequence (P06213 763-1382 limits assumed): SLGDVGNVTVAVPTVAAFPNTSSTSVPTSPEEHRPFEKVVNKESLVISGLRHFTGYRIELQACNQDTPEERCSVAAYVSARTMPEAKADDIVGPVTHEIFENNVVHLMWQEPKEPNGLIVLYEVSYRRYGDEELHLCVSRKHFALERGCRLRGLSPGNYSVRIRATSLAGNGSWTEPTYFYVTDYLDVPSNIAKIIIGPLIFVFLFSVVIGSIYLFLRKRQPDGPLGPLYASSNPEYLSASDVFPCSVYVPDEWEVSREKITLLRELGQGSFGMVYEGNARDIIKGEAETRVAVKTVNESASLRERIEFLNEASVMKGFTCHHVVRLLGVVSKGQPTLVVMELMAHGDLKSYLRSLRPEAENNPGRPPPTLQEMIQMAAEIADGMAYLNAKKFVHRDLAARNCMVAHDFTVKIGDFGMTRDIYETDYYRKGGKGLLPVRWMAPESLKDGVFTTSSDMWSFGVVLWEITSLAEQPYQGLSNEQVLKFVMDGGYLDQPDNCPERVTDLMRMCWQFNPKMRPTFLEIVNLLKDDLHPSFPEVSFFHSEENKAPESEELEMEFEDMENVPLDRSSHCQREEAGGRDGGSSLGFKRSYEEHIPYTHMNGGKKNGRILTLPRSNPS
# [7] = biological target: Insulin receptor (Homo sapiens) (UniProt P06213); settings: at 1 µM
# [8] = biological target: Insulin receptor-related protein (Homo sapiens) (UniProt P14616); settings: at 0.1 µM
# Insulin receptor-related protein (Homo sapiens), sequence (P14616 27-742 limits assumed): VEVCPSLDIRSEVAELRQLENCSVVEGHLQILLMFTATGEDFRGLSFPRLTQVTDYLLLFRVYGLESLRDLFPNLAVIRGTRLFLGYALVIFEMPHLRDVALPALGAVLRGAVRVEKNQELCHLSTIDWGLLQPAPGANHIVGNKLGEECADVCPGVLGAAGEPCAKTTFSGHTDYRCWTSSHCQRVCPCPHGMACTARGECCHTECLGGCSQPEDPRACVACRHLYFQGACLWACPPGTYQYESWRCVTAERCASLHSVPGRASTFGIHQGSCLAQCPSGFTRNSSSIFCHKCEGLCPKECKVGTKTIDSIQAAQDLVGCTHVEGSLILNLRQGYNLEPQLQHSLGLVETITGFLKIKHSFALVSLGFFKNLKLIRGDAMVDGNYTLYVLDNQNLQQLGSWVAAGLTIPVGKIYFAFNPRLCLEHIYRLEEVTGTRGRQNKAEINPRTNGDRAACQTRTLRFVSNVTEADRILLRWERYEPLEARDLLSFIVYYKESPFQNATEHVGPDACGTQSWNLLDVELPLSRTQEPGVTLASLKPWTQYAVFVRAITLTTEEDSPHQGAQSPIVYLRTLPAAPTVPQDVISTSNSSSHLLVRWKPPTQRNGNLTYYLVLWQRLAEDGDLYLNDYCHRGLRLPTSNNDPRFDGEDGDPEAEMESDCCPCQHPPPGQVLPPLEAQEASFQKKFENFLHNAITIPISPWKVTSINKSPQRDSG
# Insulin receptor-related protein (Homo sapiens), sequence (P14616 747-1297 limits assumed): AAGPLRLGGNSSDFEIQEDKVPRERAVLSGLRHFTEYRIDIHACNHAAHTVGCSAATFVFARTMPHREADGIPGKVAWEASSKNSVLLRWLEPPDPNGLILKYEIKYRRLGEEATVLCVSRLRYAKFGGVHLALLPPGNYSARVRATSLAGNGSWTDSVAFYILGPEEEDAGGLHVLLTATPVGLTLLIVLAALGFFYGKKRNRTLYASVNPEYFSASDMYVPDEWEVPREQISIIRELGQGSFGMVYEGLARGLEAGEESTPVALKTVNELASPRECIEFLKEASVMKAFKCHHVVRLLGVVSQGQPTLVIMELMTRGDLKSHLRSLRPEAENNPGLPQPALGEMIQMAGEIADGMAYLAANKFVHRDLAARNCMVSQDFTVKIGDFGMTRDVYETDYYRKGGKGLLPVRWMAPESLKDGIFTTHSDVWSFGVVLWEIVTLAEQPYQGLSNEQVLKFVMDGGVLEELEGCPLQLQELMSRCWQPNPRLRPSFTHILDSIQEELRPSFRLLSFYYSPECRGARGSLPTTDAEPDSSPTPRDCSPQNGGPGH
# [9] = biological target: Insulin receptor-related protein (Homo sapiens) (UniProt P14616); settings: at 1 µM
# [10] = biological target: T1, Tyrosine-protein kinase ITK/TSK (Homo sapiens) (UniProt Q08881); settings: at 0.1 µM
# T1 sequence (whole entry): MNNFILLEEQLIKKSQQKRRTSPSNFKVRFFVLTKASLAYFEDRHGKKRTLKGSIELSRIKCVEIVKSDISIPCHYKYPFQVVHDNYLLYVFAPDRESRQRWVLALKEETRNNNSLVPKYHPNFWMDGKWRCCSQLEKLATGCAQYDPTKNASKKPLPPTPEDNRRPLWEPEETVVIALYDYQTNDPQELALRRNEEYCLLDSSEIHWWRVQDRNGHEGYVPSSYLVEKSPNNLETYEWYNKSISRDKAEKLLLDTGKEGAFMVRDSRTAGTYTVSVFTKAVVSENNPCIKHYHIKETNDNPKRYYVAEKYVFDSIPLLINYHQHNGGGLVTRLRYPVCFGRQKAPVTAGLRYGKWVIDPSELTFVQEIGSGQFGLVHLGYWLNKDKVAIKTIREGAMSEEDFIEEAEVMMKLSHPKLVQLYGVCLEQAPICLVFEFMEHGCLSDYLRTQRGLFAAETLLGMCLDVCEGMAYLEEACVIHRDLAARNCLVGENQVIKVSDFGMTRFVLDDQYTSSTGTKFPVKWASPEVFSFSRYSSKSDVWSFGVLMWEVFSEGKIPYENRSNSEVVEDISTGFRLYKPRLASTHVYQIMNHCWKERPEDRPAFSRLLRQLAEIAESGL
# [11] = biological target: T1, Tyrosine-protein kinase ITK/TSK (Homo sapiens); settings: at 1 µM
# [12] = biological target: Tyrosine-protein kinase JAK1 (Homo sapiens) (UniProt P23458); settings: at 0.1 µM
# Tyrosine-protein kinase JAK1 (Homo sapiens), sequence (P23458 whole entry): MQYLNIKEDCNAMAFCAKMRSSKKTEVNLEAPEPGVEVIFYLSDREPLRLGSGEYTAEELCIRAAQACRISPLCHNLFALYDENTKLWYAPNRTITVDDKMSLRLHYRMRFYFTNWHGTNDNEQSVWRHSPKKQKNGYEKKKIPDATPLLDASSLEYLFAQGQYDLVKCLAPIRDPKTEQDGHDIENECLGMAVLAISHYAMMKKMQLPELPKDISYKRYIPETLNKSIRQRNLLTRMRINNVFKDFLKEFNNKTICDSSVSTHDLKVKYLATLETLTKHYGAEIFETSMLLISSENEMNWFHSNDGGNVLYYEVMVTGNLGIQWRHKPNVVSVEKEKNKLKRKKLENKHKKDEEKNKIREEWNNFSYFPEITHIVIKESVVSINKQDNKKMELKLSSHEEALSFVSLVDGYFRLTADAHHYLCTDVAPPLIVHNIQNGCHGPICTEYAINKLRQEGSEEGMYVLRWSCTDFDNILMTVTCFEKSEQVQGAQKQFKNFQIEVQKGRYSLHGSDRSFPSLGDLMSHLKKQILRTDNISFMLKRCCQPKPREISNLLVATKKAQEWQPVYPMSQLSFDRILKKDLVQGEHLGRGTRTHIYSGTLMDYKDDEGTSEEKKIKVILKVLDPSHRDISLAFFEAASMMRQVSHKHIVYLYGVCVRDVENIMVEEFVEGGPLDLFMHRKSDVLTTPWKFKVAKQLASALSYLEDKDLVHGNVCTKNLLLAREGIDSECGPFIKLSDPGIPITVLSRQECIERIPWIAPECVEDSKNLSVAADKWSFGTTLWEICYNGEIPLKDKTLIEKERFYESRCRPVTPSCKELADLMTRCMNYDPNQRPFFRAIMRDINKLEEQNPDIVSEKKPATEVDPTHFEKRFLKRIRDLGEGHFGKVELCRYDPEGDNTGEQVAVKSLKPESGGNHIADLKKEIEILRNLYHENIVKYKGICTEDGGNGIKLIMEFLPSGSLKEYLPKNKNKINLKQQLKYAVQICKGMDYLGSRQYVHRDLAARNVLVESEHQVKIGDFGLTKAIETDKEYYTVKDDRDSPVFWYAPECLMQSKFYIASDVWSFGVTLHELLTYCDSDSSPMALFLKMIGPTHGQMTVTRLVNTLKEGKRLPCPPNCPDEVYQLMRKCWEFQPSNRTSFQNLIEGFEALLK
# [13] = biological target: Tyrosine-protein kinase JAK1 (Homo sapiens) (UniProt P23458); settings: at 1 µM
# [14] = biological target: Tyrosine-protein kinase JAK2 (Homo sapiens) (UniProt O60674); settings: at 0.1 µM
# [15] = biological target: Tyrosine-protein kinase JAK2 (Homo sapiens) (UniProt O60674); settings: at 1 µM
# [16] = biological target: T2, Tyrosine-protein kinase JAK3 (Homo sapiens) (UniProt P52333); settings: at 0.1 µM
# T2 sequence (whole entry): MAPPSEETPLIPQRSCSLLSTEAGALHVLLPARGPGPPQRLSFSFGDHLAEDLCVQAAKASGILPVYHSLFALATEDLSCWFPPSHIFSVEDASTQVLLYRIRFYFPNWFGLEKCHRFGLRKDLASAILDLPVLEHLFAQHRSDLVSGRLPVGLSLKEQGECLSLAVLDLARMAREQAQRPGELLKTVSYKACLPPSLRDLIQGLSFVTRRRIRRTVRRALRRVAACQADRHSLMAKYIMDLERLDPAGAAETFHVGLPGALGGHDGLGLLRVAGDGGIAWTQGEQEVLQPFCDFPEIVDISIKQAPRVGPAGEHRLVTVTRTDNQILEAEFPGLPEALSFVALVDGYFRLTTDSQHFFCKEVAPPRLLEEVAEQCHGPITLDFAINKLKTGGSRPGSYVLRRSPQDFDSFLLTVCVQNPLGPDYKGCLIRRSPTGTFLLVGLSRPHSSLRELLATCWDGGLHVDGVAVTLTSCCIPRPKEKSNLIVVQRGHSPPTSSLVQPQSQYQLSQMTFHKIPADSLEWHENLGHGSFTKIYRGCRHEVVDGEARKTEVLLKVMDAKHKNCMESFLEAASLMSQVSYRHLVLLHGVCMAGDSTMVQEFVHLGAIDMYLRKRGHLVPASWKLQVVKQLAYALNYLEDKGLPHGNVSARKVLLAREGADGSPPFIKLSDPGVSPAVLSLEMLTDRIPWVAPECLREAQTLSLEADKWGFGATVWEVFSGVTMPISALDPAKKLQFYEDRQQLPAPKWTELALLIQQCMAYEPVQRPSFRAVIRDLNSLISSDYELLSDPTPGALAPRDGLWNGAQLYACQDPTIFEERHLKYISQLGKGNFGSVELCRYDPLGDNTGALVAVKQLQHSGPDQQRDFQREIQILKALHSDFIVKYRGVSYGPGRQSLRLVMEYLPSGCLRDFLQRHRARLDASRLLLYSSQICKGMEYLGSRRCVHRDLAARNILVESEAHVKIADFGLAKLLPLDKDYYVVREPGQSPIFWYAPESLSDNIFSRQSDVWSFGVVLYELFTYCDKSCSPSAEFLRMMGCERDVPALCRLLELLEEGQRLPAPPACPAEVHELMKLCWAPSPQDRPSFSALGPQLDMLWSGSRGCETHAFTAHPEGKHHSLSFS
# [17] = biological target: T2, Tyrosine-protein kinase JAK3 (Homo sapiens); settings: at 1 µM
# [18] = biological target: Vascular endothelial growth factor receptor 2 (Homo sapiens) (UniProt P35968); settings: at 0.1 µM
# [19] = biological target: Vascular endothelial growth factor receptor 2 (Homo sapiens) (UniProt P35968); settings: at 1 µM
# [20] = biological target: Mast/stem cell growth factor receptor Kit (Homo sapiens) (UniProt P10721); settings: at 0.1 µM;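 further: values are mean inhibition of KIT, from the GSK PKIS dataset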
# Tyrosine-protein kinase HCK (Homo sapiens), sequence (P08631 2-526 limits assumed): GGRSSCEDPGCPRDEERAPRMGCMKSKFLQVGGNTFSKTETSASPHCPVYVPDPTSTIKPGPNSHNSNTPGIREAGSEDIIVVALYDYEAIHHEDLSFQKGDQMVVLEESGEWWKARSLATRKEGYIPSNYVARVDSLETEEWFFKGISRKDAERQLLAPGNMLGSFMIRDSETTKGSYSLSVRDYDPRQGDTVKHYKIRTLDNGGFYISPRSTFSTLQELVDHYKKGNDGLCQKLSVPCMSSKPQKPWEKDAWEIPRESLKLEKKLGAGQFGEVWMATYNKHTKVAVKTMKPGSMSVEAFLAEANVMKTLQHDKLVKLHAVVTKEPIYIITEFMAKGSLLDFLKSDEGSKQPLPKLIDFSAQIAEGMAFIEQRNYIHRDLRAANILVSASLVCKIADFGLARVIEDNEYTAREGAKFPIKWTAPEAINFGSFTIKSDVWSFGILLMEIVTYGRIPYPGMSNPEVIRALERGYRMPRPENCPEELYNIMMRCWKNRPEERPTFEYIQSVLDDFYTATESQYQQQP
# Tyrosine-protein kinase Fyn (Homo sapiens), sequence (P06241 2-537 limits assumed): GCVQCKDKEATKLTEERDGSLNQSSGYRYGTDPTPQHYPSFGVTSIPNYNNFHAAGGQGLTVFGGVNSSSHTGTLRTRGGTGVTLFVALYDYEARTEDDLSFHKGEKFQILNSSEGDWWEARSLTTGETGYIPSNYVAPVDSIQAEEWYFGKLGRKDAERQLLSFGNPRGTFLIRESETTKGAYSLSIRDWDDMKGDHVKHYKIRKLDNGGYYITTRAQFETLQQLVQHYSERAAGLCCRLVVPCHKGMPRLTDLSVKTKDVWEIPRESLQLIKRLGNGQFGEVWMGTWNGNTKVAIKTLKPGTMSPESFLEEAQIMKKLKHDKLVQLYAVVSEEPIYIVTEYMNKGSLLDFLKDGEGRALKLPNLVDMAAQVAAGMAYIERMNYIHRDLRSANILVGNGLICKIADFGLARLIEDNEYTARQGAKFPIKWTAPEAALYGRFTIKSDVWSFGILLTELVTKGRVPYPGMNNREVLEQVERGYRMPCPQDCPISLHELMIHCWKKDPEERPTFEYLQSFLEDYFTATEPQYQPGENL
SMILES,inhibition [1],inhibition [2],inhibition [3],inhibition [4],inhibition [5],inhibition [6],inhibition [7],inhibition [8],inhibition [9],inhibition [10],inhibition [11],inhibition [12],inhibition [13],inhibition [14],inhibition [15],inhibition [16],inhibition [17],inhibition [18],inhibition [19],inhibition [20]
CNC(=O)c1sc(-n2cnc3cc(OC)c(OC)cc32)cc1OCc1ccccc1C(F)(F)F,18.9%,5.55%,14%,-3.71%,1.09%,-4.16%,-0.01%,2.15%,2.12%,0.38%,3.59%,0.71%,7.26%,-0.02%,0.52%,-2.82%,-0.34%,4.23%,12.4%,4.06%
COC(=O)Nc1nc2ccc(Oc3ccc(NC(=O)Nc4cc(C(F)(F)F)ccc4F)cc3)cc2s1,21.1%,8.79%,28.3%,-0.75%,1.6%,1.59%,3.09%,-2.9%,-1.09%,1.03%,2.72%,0.07%,9.06%,1.98%,7.31%,-0.26%,0.75%,69.8%,85.1%,17.9%
CN(c1ccc(NC(=O)NCCN2CCOCC2)cc1)c1ccnc(Nc2ccc(CS(C)(=O)=O)cc2)n1,1.63%,1.67%,13.6%,3.76%,4.94%,0.64%,4%,2.7%,2.84%,1.76%,9.06%,3.28%,15%,0.02%,9.94%,-0.77%,7.15%,7.07%,34.8%,60.2%
CS(=O)(=O)CCNCc1ccc(-c2ccc3ncnc(Nc4ccc(OCc5cccc(C(F)(F)F)c5)cc4)c3c2)o1,0.05%,9.32%,11.7%,18.2%,11.6%,11.2%,3.04%,1.51%,3.38%,1.71%,1.4%,1.68%,1.38%,4.27%,3.35%,-1.49%,0.32%,5.19%,11%,4.53%
c1ccc(-c2n[nH]cc2-c2ccnc(-c3ccc(OCCn4ccnc4)cc3)c2)nc1,7.07%,1.8%,9.8%,6.59%,2.24%,2.91%,2.56%,-0.75%,-0.28%,0.01%,2.03%,0.34%,6.98%,0.38%,3.12%,-0.46%,4.76%,19.9%,65.9%,1.62%
O=C(O[C@H]1CN[C@H](C#Cc2cc3ncnc(Nc4ccc(OCc5cccc(F)c5)c(Cl)c4)c3s2)C1)N1CCOCC1,6.59%,3.37%,6.71%,6.13%,14.8%,7.72%,5.91%,3.84%,3.3%,0.99%,2.04%,5.13%,13.7%,0.79%,1.3%,-0.56%,-2.5%,2.63%,7.79%,5.01%
CN1CCC(n2cnc(-c3ccc(F)cc3)c2-c2ccnc(NCCO)n2)CC1,1.8%,3.07%,9.14%,3.65%,4.78%,2.63%,3.28%,3.34%,2.39%,1.66%,2.24%,4.93%,7.32%,0.46%,1.42%,-2.19%,-0.11%,5.3%,9.32%,4.45%
Cc1cc(O)cc(C)c1/C=C/c1cncc(C(=O)OC(C)(C)C)c1,39.1%,11.3%,51.5%,4.61%,2.33%,3.02%,4.74%,2.54%,1.64%,1.16%,2.71%,1.99%,7.09%,1.65%,3.69%,0.72%,6.16%,4.17%,6%,38.3%
COc1cc(N2CCN(C(C)C)CC2)ccc1Nc1nc(Nc2cccc(F)c2C(=O)O)c2cc[nH]c2n1,0.99%,4.6%,9.23%,65.7%,89.8%,82.6%,95.5%,22.1%,82.3%,1.35%,5.92%,4.17%,8.87%,6.66%,2.37%,-1.39%,0.51%,4.67%,6.45%,2.86%
Nc1nccc(-c2c(-c3ccc(F)cc3)ncn2C2CCNCC2)n1,1.62% and 4.51%,-2.39% and 2.85%,2.05% and 5.24%,-2.26% and -0.62%,-1.54% and 3.61%,-1.93% and 3.33%,1.25% and 4.93%,-5.25% and 0.92%,-4.64% and -1.2%,-0.56% and 0.6%,-0.06% and 1.58%,-5.03% and -2.79%,1.1% and 3.47%,-1.85% and 0.8%,-1.57% and 1.93%,0.47% and 0.86%,2.72% and 2.66%,-2.27% and 1.08%,2.47% and 2.78%,-3.74% and 1.54%
O=C(O[C@H]1CN[C@H](C#Cc2cc3ncnc(Nc4ccc5c(ccn5Cc5cc(F)ccc5F)c4)c3s2)C1)N1CCOCC1,0.77%,4.89%,8.93%,2.56%,2.8%,6.64%,2.68%,1.67%,2.01%,1.67%,2.55%,5.05%,1.68%,1.8%,1.6%,-1.37%,0.4%,3.78%,10.6%,2.29%
COc1cc(N2CCN(C(C)C)CC2)ccc1Nc1nc(Nc2cccc3ncccc23)c2cc[nH]c2n1,2.23%,0.79%,1.71%,12%,60.5%,22.6%,82.1%,-1.05%,14.8%,-0.09%,2.05%,-1.68%,-0.17%,-0.12%,0.72%,1.35%,1.57%,1.96%,3.64%,-0.77%
c1cnn2ncc(-c3ccnc(NCCCN4CCOCC4)n3)c2c1,3.59%,8.43%,6.17%,3.62%,1.61%,4.01%,4.01%,2.15%,0.25%,1.02%,0.08%,2.8%,4.8%,2.27%,1.4%,-1.85%,-2.75%,5.58%,6.83%,5.59%
